The values that follow come from PubChem BioAssay (NCATS).

Assay [1] concerns the target Voltage-gated inwardly rectifying potassium channel KCNH2 (Homo sapiens) (UniProt Q12809). The assay can be described thus: qHTS Assay for Small Molecule Inhibitors of the Human hERG Channel Activity (AID 588834; active = well fitted curve in the direction sought with a large enough effect; an effect the other way counts as inactive or inconclusive;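 also: top concentration of the series differs between compounds; % is scaled to controls: 0 for no effect and ±100 for the full control effect; lower thallium flux fluorescence means stronger hERG block; nearly all actives have a fitted effect of over 50% in size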). An outline of the steps:
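Step 1: BacMam hERG transduction of U2OS, 4 hrs RT. Step 2: overnight 37 °C, plate 2000 cells/well, 4 hr. Step 3: FluxOR load, compound 10 min, stimulate, read fluorescence.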

Assay [2] deals with Estrogen receptor (Homo sapiens) (UniProt P03372). The assay can be described thus: qHTS assay for small molecule agonists of estrogen receptor alpha signaling (AID 588514).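 Also: 0% = vehicle only and 100% = reference agonist; nearly all actives have a fitted effect of over 70% in size.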 The procedure, abridged:
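Efficacy is expressed against 20 nM 17-beta-estradiol (100%) and DMSO basal (0%); EC50 from Hill equation. Assay: beta-lactamase reporter in ER-alpha-UAS-bla HEK 293 cells, 18 h compound incubation, CCF4 detection.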

The target in assay [3] is Glucocorticoid receptor (Homo sapiens) (UniProt P04150). Briefly: qHTS assay for small molecule agonists of glucocorticoid receptor signaling (AID 588532; active = well fitted curve in the direction sought with a large enough effect in the signal ratio, with a control signal flat; the % refers to the signal ratio;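 also: 100% = dexamethasone at 0.1 µM and 0% = DMSO only wells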). The settings on record: HeLa MMTV-bla, beta-lactamase ratio, agonist, 18 h; stronger effect = higher value; percent of dexamethasone control, DMSO zero. The procedure, abridged: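 Titration series, up to 92 uM, applied to GRE-bla HeLa cells for 18 h at 37 C. Detection by CCF4 FRET substrate after 2 h at RT.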

For assay [4] the target is unchanged. The assay can be described thus: qHTS assay for small molecule antagonists of glucocorticoid receptor signaling (AID 588533; active = well fitted inhibition curve with a large enough effect in the signal ratio, with a control signal flat, not every such curve was filed as active; the % refers to the signal ratio;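 also: cells stimulated with 2 nM dexamethasone as agonist; % is scaled to controls: 0 for no effect and ±100 for the full control effect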). The procedure, abridged: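 Antagonist-mode qHTS: compound titrations added to GRE-bla HeLa cells, then dexamethasone 2 nM final; 18 h, 37 C. CCF4 FRET fluorescence normalized to dexamethasone and DMSO; IC50 from Hill fit.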
Assay [5] is described as follows: qHTS assay for small molecule antagonists of peroxisome proliferator-activated receptor delta signaling (AID 588535; active = well fitted inhibition curve with a large enough effect in the signal ratio, with a control signal flat, not every such curve was filed as active; the % refers to the signal ratio;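 as to max response: cells co-treated with a PPAR-delta agonist as stimulator during compound exposure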). The settings on record: HEK293T PPARd-UAS-bla, beta-lactamase FRET ratio, 18 h; 460 nm channel. An outline of the steps: (§1)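 Inhibition of PPAR-delta response element-driven beta-lactamase expression is measured in HEK293T cells exposed to a compound titration series for 18 hrs at 37 C. Half-maximal inhibition comes from Hill equation fitting.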

In assay [6] the target is Peroxisome proliferator-activated receptor delta (Homo sapiens) (UniProt Q03181). Described as above. The procedure, abridged:
as §1

Assay [7] has as its target Vitamin D3 receptor (Homo sapiens) (UniProt P11473). The assay can be described thus: qHTS assay for small molecule antagonists of vitamin D receptor signaling (AID 588541).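 Also: receptor activated by calcitriol during compound treatment; series mostly up to about 77 µM; % is scaled to controls: 0 for no effect and ±100 for the full control effect.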 The procedure, abridged: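 VDR-UAS-bla HEK293T cells (2000/well, 2% charcoal-stripped FBS) were treated with titrated compounds plus 1-alpha,25-dihydroxyvitamin D3 (50 nM or 3 nM final) for 16 h at 37 C. CCF4 beta-lactamase fluorescence was read; Hill fits gave IC50.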

For assay [8] the target is unchanged. The assay can be described thus: qHTS assay for small molecule agonists of vitamin D receptor signaling (AID 588543).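 Also: 0% = DMSO basal and 100% = reference agonist control.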 The procedure, abridged: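 Reporter cells (HEK293T, VDR-UAS-bla) were seeded in medium with 2% charcoal-stripped serum and incubated 5 h, then compounds in concentration series were added for 16 h at 37 °C. Stimulation was scaled between DMSO basal and 50 nM 1α,25-dihydroxyvitamin D3.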

Assay [9] can be described thus: qHTS assay for small molecule agonists of retinoid X receptor alpha signaling (AID 588544).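 As to activation: 0% = DMSO basal wells and 100% = reference agonist.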 The settings on record: HEK293T RXRa-UAS-bla, beta-lactamase reporter, 18 h; 530 nm emission.
The target in assay [10] is Retinoic acid receptor RXR-alpha (Homo sapiens) (UniProt P19793). Described as above.
The target in assay [11] is Thyroid hormone receptor beta (Homo sapiens) (UniProt P10828). Briefly: qHTS assay for small molecule agonists of thyroid hormone receptor beta signaling (AID 588545). An outline of the steps:
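HEK 293 TR-UAS-bla; agonist mode; 18 hrs, 37 C; CCF4, ex 405/em 460 and 530 nm; norm. T3 10 nM = 100%, DMSO = 0%; Hill fit → EC50, efficacy.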

Assay [12] is described as follows: qHTS assay for small molecule antagonists of retinoid X receptor alpha signaling (AID 588546; active = well fitted inhibition curve with a large enough effect in the signal ratio, with a control signal flat, not every such curve was filed as active; the % refers to the signal ratio;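 also: cells stimulated with 9-cis-retinoic acid as agonist; % is scaled to controls: 0 for no effect and ±100 for the full control effect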). The settings on record: HEK293T RXRa-UAS-bla, beta-lactamase ratio, antagonist mode; measured here: W530 green channel, cytotoxicity proxy. The procedure, abridged:
(§2)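 Beta-lactamase reporter inhibition, read as CCF4 fluorescence ratio (ex 405, em 460/530 nm) after 2 h at RT. HEK293T UAS-bla cells, 2500/well, were stimulated with 9-cis-RA at 500 or 100 nM final alongside test compound for 18 h at 37 C.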

Assay [13] concerns the target Retinoic acid receptor RXR-alpha (Homo sapiens) (UniProt P19793). Described as above. The settings on record: HEK293T RXRa-UAS-bla, beta-lactamase ratio, antagonist mode. An outline of the steps: as §2
Assay [14] concerns the target Thyroid hormone receptor beta (Homo sapiens) (UniProt P10828). The assay can be described thus: qHTS assay for small molecule antagonists of thyroid hormone receptor beta signaling (AID 588547; active = well fitted inhibition curve with a large enough effect in the signal ratio, with a control signal flat, not every such curve was filed as active; the % refers to the signal ratio;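 also: cells stimulated with 0.4 nM T3 agonist during compound exposure; series mostly up to about 77 µM; % is scaled to controls: 0 for no effect and ±100 for the full control effect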). The settings on record: TR-UAS-bla HEK293, beta-lactamase ratio, antagonist mode, 18 h. The procedure, abridged:
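TR-UAS-bla GripTite HEK293 cells in 2% charcoal/dextran FBS medium were preincubated 4 h at 37 C, given compound (0.59 nM to 92 uM) plus 0.4 nM T3 (final) for 18 h, then CCF4 for 2 h at RT; Hill fit gave IC50.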

The target in assay [15] is Luciferin 4-monooxygenase (Photinus pyralis) (UniProt P08659). The assay can be described thus: Biochemical firefly luciferase enzyme assay for NPC (AID 624030; active = well fitted curve in the direction sought with a large enough effect; an effect the other way counts as inactive or inconclusive;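 also: purified P. pyralis luciferase at 10 nM with luciferin and ATP substrate; series mostly up to about 59 µM; 0% = DMSO and -100% = full luciferase inhibition by PTC124 control; nearly all actives have a fitted effect of over 70% in size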). The procedure, abridged:
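Counter-screen for direct inhibition of the luciferase enzyme by approved-drug library compounds, run at 10 nM enzyme in 50 mM Tris acetate (final). Luminescence was read within 5 min of enzyme-buffer addition and normalized to PTC124 versus DMSO (0%).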

A short description of assay [16]: S16 Schwann cell viability assay (CellTiter-Glo assay) (AID 624031; active = well fitted curve in the direction sought with a large enough effect; an effect the other way counts as inactive or inconclusive;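 also: native untransfected S16 rat Schwann cells; series mostly up to about 58 µM; plate controls were DMSO-treated cells for no effect and cell-free wells for full effect; nearly all actives have a fitted effect of over 70% in size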). The procedure, abridged: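 Counter-screen for cytotoxicity: parental S16 rat Schwann cells lacking the PMP22 reporters, treated 24 h with compound, viability from cellular ATP by CellTiter-Glo luminescence, normalized to DMSO (0%) and no-cell wells.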
The target of assay [17] is Peroxisome proliferator-activated receptor gamma (Homo sapiens) (UniProt P37231). The assay can be described thus: qHTS assay for small molecule agonists of peroxisome proliferator-activated receptor gamma signaling (AID 588536; active = well fitted curve in the direction sought with a large enough effect in the signal ratio, with a control signal flat, not every such curve was filed as active; the % refers to the signal ratio;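 also: 0% = DMSO basal wells and 100% = rosiglitazone at 2 µM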). An outline of the steps:
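Using GeneBLAzer HEK293 cells, response was quantified by CCF4 fluorescence and normalized between basal DMSO (0%) and rosiglitazone 2 uM (100%); curves yielded half-maximal stimulation concentration and efficacy.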

The target of assay [18] is Bile acid receptor (Homo sapiens) (UniProt Q96RI1). The assay can be described thus: qHTS assay for small molecule antagonists of farnesoid X receptor signaling (AID 588526). Also: % is scaled to controls: 0 for no effect and ±100 for the full control effect. An outline of the steps: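 Concentration-response titrations were fitted to the Hill equation for half-maximal inhibition and maximal response, with data normalised to 50 uM chenodeoxycholic acid and DMSO control wells. Cells: FXR-UAS-bla HEK293T, dialyzed FBS.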

Molecules are shown by their SMILES. Where “and” joins values, the source holds several entries; their conditions need not be identical. Identical values can stand only once. Inconclusive results are not listed. Calls of active or inactive are those of the source. Unless noted, calls follow the shape of the full dose curve.

Voltage-gated inwardly rectifying potassium channel KCNH2 (Homo sapiens), sequence (Q12809 whole entry, looked up): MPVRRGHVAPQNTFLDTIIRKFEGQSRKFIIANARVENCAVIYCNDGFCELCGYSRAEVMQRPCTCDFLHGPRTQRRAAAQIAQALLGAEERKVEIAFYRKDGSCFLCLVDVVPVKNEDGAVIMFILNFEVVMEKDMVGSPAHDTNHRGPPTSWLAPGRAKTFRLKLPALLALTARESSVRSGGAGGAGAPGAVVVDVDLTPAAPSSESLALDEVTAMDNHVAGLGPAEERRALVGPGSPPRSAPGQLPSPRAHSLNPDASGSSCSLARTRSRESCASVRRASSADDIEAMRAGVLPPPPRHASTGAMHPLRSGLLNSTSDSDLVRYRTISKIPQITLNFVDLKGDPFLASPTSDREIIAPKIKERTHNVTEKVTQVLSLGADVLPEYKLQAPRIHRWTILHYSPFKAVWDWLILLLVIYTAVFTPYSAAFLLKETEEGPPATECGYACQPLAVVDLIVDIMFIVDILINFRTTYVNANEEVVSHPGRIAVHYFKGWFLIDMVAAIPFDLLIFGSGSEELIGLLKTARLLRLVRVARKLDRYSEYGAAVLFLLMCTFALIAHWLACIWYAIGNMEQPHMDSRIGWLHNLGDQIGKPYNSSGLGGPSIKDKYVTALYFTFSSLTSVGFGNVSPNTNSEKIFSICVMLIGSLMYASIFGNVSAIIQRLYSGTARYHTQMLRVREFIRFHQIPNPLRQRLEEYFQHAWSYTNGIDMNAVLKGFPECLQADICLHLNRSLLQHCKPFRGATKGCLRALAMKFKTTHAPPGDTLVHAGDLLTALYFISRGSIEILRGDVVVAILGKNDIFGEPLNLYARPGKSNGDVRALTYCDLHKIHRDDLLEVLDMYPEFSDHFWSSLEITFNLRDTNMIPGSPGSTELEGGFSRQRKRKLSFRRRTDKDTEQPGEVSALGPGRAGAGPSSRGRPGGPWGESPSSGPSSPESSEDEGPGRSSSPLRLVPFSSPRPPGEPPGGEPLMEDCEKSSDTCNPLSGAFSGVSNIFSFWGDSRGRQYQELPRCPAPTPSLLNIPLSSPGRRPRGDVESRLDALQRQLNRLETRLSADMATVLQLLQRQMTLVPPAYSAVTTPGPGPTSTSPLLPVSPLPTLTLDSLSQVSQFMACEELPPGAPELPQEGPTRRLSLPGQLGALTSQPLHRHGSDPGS
Luciferin 4-monooxygenase (Photinus pyralis), sequence (P08659 whole entry, looked up): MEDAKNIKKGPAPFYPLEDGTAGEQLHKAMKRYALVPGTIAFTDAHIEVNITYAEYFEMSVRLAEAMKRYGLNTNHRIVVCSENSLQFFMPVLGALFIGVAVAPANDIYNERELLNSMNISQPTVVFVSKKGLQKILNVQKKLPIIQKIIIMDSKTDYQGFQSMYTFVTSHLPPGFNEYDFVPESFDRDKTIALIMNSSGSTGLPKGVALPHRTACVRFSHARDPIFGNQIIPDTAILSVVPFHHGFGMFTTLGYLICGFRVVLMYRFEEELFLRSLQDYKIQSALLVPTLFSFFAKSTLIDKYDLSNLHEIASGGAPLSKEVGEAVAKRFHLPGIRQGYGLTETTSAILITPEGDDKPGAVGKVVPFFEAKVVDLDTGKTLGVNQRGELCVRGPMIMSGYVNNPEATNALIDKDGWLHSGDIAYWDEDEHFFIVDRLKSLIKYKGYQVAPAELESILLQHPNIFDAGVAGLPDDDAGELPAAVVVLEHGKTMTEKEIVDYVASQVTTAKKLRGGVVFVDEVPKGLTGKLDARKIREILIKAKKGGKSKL
Retinoic acid receptor RXR-alpha (Homo sapiens), sequence (P19793 whole entry, looked up): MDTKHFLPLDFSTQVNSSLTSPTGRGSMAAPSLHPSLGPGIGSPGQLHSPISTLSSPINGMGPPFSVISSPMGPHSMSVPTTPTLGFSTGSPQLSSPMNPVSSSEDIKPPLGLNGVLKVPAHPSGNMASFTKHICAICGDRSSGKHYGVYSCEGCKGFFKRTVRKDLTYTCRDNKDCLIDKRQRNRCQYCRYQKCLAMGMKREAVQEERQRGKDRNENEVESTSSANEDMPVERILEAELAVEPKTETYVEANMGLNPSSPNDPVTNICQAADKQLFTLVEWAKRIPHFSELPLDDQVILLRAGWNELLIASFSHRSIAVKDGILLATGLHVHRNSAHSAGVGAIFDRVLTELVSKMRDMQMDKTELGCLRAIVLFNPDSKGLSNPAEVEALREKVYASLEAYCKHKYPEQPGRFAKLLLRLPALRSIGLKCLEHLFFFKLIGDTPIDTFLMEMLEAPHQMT
Vitamin D3 receptor (Homo sapiens), sequence (P11473 whole entry, looked up): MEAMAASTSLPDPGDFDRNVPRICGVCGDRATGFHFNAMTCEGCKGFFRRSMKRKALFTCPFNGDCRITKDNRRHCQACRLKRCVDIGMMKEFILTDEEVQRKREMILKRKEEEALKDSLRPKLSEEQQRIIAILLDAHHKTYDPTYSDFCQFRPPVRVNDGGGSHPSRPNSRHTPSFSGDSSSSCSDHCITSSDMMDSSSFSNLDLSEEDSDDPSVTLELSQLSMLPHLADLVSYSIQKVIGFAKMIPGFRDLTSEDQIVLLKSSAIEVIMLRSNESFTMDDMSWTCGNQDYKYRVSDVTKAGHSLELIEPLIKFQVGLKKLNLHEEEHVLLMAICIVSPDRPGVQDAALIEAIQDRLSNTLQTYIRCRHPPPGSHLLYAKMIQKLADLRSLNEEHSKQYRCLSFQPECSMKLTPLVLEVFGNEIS
Bile acid receptor (Homo sapiens), sequence (Q96RI1 whole entry, looked up): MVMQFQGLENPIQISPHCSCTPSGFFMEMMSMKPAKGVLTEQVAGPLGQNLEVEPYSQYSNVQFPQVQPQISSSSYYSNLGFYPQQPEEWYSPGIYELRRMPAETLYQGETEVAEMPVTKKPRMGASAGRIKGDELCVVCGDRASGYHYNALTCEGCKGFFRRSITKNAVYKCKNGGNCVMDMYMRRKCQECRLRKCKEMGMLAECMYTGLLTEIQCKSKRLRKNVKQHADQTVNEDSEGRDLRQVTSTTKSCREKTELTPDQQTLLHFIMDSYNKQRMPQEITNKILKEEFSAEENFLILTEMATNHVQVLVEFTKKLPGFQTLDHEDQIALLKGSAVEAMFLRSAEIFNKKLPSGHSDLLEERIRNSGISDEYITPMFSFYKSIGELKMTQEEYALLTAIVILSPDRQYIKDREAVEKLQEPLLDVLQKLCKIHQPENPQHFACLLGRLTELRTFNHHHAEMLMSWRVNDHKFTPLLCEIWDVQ
Peroxisome proliferator-activated receptor delta (Homo sapiens), sequence (Q03181 whole entry, looked up): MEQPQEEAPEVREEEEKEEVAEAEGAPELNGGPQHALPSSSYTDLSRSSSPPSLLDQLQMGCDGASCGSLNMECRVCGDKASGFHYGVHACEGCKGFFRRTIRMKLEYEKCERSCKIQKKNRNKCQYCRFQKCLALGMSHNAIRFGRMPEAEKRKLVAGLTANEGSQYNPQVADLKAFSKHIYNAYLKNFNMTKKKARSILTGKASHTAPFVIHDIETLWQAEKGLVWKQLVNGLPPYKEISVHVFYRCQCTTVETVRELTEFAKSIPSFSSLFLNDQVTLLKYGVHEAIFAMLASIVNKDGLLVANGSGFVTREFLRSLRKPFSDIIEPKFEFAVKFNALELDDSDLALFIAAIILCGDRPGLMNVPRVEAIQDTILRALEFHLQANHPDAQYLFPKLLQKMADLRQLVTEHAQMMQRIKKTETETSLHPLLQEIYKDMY
Thyroid hormone receptor beta (Homo sapiens), sequence (P10828 whole entry, looked up): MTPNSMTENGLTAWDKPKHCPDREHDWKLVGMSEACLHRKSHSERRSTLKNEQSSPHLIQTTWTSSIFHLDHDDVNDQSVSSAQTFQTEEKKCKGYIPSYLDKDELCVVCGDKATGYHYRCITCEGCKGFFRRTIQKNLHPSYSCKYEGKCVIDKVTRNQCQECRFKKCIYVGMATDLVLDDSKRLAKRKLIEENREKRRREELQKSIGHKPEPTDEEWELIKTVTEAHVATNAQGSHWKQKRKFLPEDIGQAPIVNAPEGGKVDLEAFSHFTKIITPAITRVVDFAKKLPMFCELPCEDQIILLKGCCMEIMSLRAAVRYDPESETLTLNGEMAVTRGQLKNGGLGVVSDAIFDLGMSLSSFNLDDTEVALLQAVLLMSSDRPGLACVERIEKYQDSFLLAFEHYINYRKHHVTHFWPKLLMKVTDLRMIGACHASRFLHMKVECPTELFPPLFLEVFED
Glucocorticoid receptor (Homo sapiens), sequence (P04150 whole entry, looked up): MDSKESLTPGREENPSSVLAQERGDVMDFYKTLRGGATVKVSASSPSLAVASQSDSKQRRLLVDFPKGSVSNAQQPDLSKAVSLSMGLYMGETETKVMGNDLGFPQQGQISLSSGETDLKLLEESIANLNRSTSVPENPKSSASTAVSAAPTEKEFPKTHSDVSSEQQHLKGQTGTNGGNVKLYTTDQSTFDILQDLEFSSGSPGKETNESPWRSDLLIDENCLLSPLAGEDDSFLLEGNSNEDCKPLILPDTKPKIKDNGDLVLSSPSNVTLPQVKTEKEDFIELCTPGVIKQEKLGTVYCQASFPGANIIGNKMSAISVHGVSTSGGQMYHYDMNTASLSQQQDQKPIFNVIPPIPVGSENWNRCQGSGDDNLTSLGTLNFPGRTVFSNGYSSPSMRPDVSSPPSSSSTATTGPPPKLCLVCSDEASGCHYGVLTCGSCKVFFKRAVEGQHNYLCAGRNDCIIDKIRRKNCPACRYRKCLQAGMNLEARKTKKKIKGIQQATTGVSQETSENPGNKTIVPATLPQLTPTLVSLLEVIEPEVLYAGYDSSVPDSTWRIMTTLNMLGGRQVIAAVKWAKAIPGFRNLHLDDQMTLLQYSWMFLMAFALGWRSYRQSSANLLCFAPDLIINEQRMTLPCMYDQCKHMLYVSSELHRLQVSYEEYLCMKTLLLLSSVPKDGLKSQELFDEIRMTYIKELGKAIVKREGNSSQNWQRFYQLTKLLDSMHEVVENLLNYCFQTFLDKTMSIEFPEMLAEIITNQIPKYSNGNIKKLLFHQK

As for `C[n+]1ccccc1/C=N/O`, the Potency result in assay [1] is “inactive”.

`CC(=O)NS(=O)(=O)c1ccc(N)cc1`: the result in [2], in assay [4], in assay [6], in [7], in assay [8] and in assay [10] was inactive. In addition, the molecule was called inactive in assay [11] and in assay [16]. Further, in assay [3], the activation is -1.25% (inactive). Moreover, the max response in [5] was 26.9%; in [9] it was -19.7%; in assay [12], -14.4%; in assay [13] it was 16.1% (inactive). Moreover, the activity change % (negative = inhibition) in assay [14] was -0.298% (inactive). The Potency result in assay [15] was “inactive”.

With `CC(=O)Nc1ccc(C(=O)O)cc1`, the molecule was called inactive in assay [2], in assay [4], in [17], in assay [10], in assay [11] and in assay [16]. Further, the activation in [3] is -0.936% (inactive). Further, the max response was -5.85% in assay [9], -6.58% in assay [12] and 1.7% (inactive) in assay [13]. The activity change % (negative = inhibition) in assay [14] is 2.92% (inactive). Moreover, the Potency entry in [1] and in [15] was “inactive” in each case.

For `OC[C@@H](O)[C@@H](O)[C@H](O)[C@H](O)CO`, the call in assay [2], in assay [17], in assay [7], in assay [8], in [10] and in assay [11] was inactive. The result in assay [16] was inactive. Also, the results for the max response in [9], in assay [12] and in assay [13] were -0.766%, -16.3% and 13.9% (inactive), respectively. In assay [14], the activity change % (negative = inhibition) is -14.9% (inactive). For the same molecule, the Potency result in assay [15] was “inactive”.

Regarding `Cc1cc(=O)[nH]c(=S)[nH]1`, the outcome in assay [2], in assay [18], in assay [4], in assay [17], in [7] and in [8] was inactive. Also, the molecule was called inactive in [10], in [11] and in assay [16]. The activation in assay [3] is -0.999% (inactive). For the same molecule, the max response in assay [9] was -2.22%; in [12], -3.7%; in assay [13] it was 1.44% (inactive). Also, the activity change % (negative = inhibition) in assay [14] is 15.5% (inactive). The Potency entry in assay [1] and in assay [15] was “inactive” in each case.

On to `Cc1cc(C)nc(NS(=O)(=O)c2ccc(N)cc2)n1`, for which the molecule was classed as inactive in assay [18], in assay [4], in assay [6], in assay [17], in assay [10] and in assay [11]. Moreover, the result in assay [16] was inactive. Besides, the activation in assay [3] was 5.22% (inactive) and 0.742% (inactive). For the same molecule, the max response in assay [5] was 18.4% and -14.9%; in assay [9] it was -3.23% and 6.31%; in assay [12], 1.53% and -6.64%; in [13], -0.622% (inactive) and -18.2% (inactive). For the same molecule, the activity change % (negative = inhibition) in assay [14] was -2.95% (inactive) and 11.9% (inactive). In addition, the Potency entry in assay [1] and in assay [15] was “inactive” each time.
